This is an account of results in PubChem BioAssay (NCI).

Values joined by “and” are separate entries in the source; they are usually repeats but may differ in a detail not shown here. Identical values can stand only once. Compounds without any hit were thinned out: in the full panel of roughly 79,000, 15% have a hit. Values without a mark were called inactive. Cut-off read from the data, not from the text of the source: active = growth inhibition above about 70%; inactive = the rest.

This assay can be described thus: NCI Yeast Anticancer Drug Screen. Data for the mlh1 rad18 strain (AID 175). The following applies: S. cerevisiae mlh1 rad18 strain growth inhibition, stronger effect = higher value; at 50.0 µM unless noted. An outline of the steps: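 A repair-deficient yeast strain is exposed to test compound, and growth is scored relative to vehicle-treated controls.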
Regarding `CCOC(=O)/C=C/CCC(C)(C)COC(C)=O`, the growth inhibition is -31.9%.

Consider `C=C(C)C(=O)O[C@H]1[C@H]2[C@H](OC(=O)[C@H]2C)[C@H](O)[C@@H](C)[C@@H]2C=CC(=O)[C@]21C`, for which the growth inhibition is -31.1%.

Turning to `O=c1oc(-c2ccc([N+](=O)[O-])cc2)nc2cc(Cl)ccc12`, the growth inhibition was 18.6%.

For `O=C(/C=C/c1ccc(O)c(O)c1)OC1CC(O)(C(=O)O)CC(O)C1O` (centres undefined) (tested in a mixture with another compound), the growth inhibition is -12.3%.

As for `Cc1ccc(C2OC3=C(Nc4ccc([N+](=O)[O-])cc4N3)C2=O)cc1` (centres undefined), the growth inhibition was 3.25%.

As for `CC(=O)CC(=O)NCC1CCC(CNC(=O)CC(C)=O)CC1` (centres undefined), the growth inhibition is -48.8%.

Consider `Cc1[nH]c(=S)[nH]c1C`, for which the growth inhibition was 12.6%.

Regarding `C[N+](C)=c1nc(N2CCOCC2)ss1`, the growth inhibition is -16.9%.

With `O=C(O)C1C2OC3C(OC(=O)C31)C2Br` (centres undefined), the growth inhibition is -4.65% and 25.3%.

Turning to `O=C1NC(Cc2ccccc2)C(=O)NC1Cc1ccccc1` (centres undefined), the growth inhibition is -1.35%.

Consider `CCCCC(NC(=O)C(C)NC(=O)OCc1ccccc1)C(=O)O` (centres undefined), for which the growth inhibition was -9.6%.

For `CC1(C)N=C(Oc2cc(Cl)cc(Cl)c2)NC(=S)N1`, the growth inhibition was 24%.

Take `c1ccc2c(c1)ccc1c[n+]3ccccc3cc12`: the growth inhibition is 61.9%.

As to `O=C(F)c1cccc2ccccc12`, the growth inhibition was -31.3%.

For the compound `Cc1c2ccccc2nc(CS(C)(=O)=O)[n+]1[O-]`, the growth inhibition is -5.5%.

As to `COc1ccc(C=C(C(=O)O)C(=O)O)cc1`, the growth inhibition is 29.6%.

As to `ClCc1ccccc1C(c1ccccc1)c1ccccc1`, the growth inhibition is 21.9%.

As for `CCOC(=O)c1c(C)[nH]c(C(=O)CCN(C)C)c1C`, the growth inhibition is 0.65%.

With `COc1ccc2c(c1)[nH]c1c3ccc(OC)cc3oc(=O)c21`, the growth inhibition was -33.9%.

Turning to `COc1c2c(c(OC)c3ccccc13)C(=O)C1=C(CC=CC1)C2=O`, the growth inhibition was 40.1%.

On to `CC(C)(O)C1CC(=O)C(C)(C2C(O)CC3(C)C4CC=C5C(CCC(O)C5(C)C)C4(C)C(=O)CC23C)O1` (centres undefined), for which the growth inhibition is 47.6%.

With `CC(C)C1=CCC2C(=C1)CCC1C(C)(N=C=O)CCCC21C` (centres undefined), the growth inhibition was -4%.

On to `CC1CCC(c2ccccc2)(c2ccccc2)C1=O` (centres undefined), for which the growth inhibition is -2.25%.

For `Clc1ccc(N=Nc2nc3ccccc3nc2N=Nc2ccc(Cl)cc2Cl)c(Cl)c1`, the growth inhibition was 0.55%.

Consider `CC(=O)c1c(Cl)nnc(-c2ccccc2)c1-c1ccccc1`, for which the growth inhibition is -12.3%.

Turning to `C/C=C/C#C/C=C1/C=CC(=O)O1`, the growth inhibition was 10.1%.

Regarding `O=C1c2ccccc2C(=O)c2c3c(cc(NCCNCCO)c21)N(CCO)CCN3`, the growth inhibition is 29.1%.

As for `Nc1c(F)cc(I)cc1F`, the growth inhibition was 1.35%.

Consider `Cc1cccc(NC(=O)Nc2ccccc2F)n1`, for which the growth inhibition is -12.1%.

Take `O=C(CC(=O)C(F)(F)F)c1ccccc1.O=C(CC(=O)C(F)(F)F)c1ccccc1.[Mn]`: the growth inhibition was 18.5%.

As to `CN(C)C(CCC(=O)NC(C)(C)C)CC(=O)NC(C)(C)C` (centres undefined), the growth inhibition was -8.65%.

In the case of `CCCC1([N+]2(C)CCCC2)CS(=O)C1CC` (centres undefined), the growth inhibition is -13.3%.

Consider `c1ccc2nc3c(cc2c1)NCC3`, for which the growth inhibition was -20.9%.

With `CCCCOC(=O)c1cccc(C)c1`, the growth inhibition was -0.9%.

Consider `COc1cc(/C=C/C(=O)c2c(=O)o[nH][n+]2-c2ccccc2)ccc1[O-]`, for which the growth inhibition was -18.1%.

For `O=Nc1c(O)c2ccccc2[nH]c1=O`, the growth inhibition was 30.4%.

In the case of `O=C(O)CCCl`, the growth inhibition was 29.3%.

For the compound `C=CCNC(=S)NNc1nc(C)cc(=O)[nH]1`, the growth inhibition was 4.3%.

On to `O=S1(=O)OCCOS(=O)(=O)C1Cc1nc2ccccc2[nH]1`, for which the growth inhibition is 37.1%.
